Data taken from PubChem BioAssay (NCATS).
Inconclusive results are not listed. Unmarked numbers belong to inactive results. Activity calls are given as the source filed them. Calls come from the whole dose curve; as a rule, active = well fitted inhibition curve with a large enough effect; inconclusive = small, poorly fitted or top-dose-only effect; inactive = no such curve, though single readings can be large or run the other way.

Tested on: Zika virus NS2B-NS3 protease (unlinked complex)
Assay: Primary screen GU Rhodamine qHTS for Zika virus inhibitors: Unlinked NS2B-NS3 protease assay (AID 1347159); note: nearly all actives have a fitted effect of over 60% in size
Details: Recombinant ZIKV NS2B-NS3 protease, Rhodamine110 substrate fluorescence; series mostly up to 107 µM; activity change, negative = inhibition: at the top concentration
Procedure, shortened: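 Buffer 10 mM Tris-HCl pH 8.0, 0.01% Tween 20. Unlinked protease 25 nM; compound preincubation 15 min, RT, protected from light. Substrate Rhod110, 1.5 microM; ~15% conversion in 15 min.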
% is set by controls: 0 for no effect and ±100 for the full control effect.

With `COc1ccc2c(NC(=O)Nc3cccc(C(F)(F)F)n3)ccnc2c1` the “activity change, negative = inhibition” value was -6.57%.

In the case of `CC[C@H]1OC(=O)[C@H](C)[C@@H](O[C@H]2C[C@@](C)(OC)[C@@H](O)[C@H](C)O2)[C@H](C)[C@@H](O[C@H]2O[C@H](C)C[C@H](N(C)C)[C@H]2O)[C@](C)(O)C[C@@H](C)C(=O)[C@H](C)[C@@H](O)[C@]1(C)O`, the “activity change, negative = inhibition” value was 21.5% [at 57.1 µM].

In the case of `C/C=C\NC(=O)C1NC(=O)C(CC(N)=O)NC(=O)C(NC(=O)C(=O)C(C)CC)Cc2ccc(O)c(c2)-c2cccc3c2NC(=O)C3(O)C1O` (stereo not drawn), the “activity change, negative = inhibition” value was 23.7% [at 32.5 µM].

Tested on: Zika virus NS2B-NS3 protease (linked construct)
Assay: Primary screen NINDS Rhodamine qHTS for Zika virus inhibitors (AID 1347160); note: nearly all actives have a fitted effect of over 55% in size; note: potency is the fitted concentration of half-maximal effect
Details: purified NS2B-NS3 protease, Rhodamine110 substrate fluorescence; series mostly up to 57.1 µM; activity change, negative = inhibition: at the top concentration
Procedure, shortened: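 Aprotinin served as in-plate control. Conditions: 25 nM linked NS2B-NS3, pH 8.0 Tris buffer, titrated compounds, 15 min preincubation and 15 min reaction with 1.5 microM Rhod110 substrate at room temperature.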

First: CCOC(=O)C1=Cc2ccc(C(F)(F)C(F)(F)F)cc2N=C(N)C1
Second: COc1ccc2c(NC(=O)Nc3cccc(C(F)(F)F)n3)ccnc2c1
The “activity change, negative = inhibition” value of the first is higher: 31% for the first, -13% for the second.

Compared with `Cn1ncnc1[C@@H]1c2n[nH]c(=O)c3cc(F)cc(c23)N[C@H]1c1ccc(F)cc1`, `Cc1ccc(S(=O)(=O)N2CCC[C@H]2c2ccc(F)cc2)cc1` is lower in “activity change, negative = inhibition” value: 22.6% for the first, -0.736% for the second.

Compared with `COc1cc(C#N)ccc1S(=O)(=O)Nc1ccc2c(c1)cc(C)c(=O)n2C`, `N#Cc1ccc(O[C@@H]2c3ccccc3C[C@H]2N2CCC[C@@H](N)C2)c(Cl)c1` is higher in “activity change, negative = inhibition” value: 20.8% for the first, 145% for the second.

First: O=C(NC1(c2ccccc2)CC1)c1c(CN2CCC(N3CCCCC3)CC2)c(-c2cccc(C(F)(F)F)c2)nc2cc(Br)ccc12
Second: O=C(CSc1nc2ccccc2c(=O)n1-c1ccccc1)Nc1ccc2c(c1)CCC2
The “activity change, negative = inhibition” value of the first is higher: 169% for the first, 7.97% for the second.

Compared with `Cc1c(NC(=O)OCC2COCCN2)cn2ncnc(Nc3ccc4c(cnn4Cc4cccc(F)c4)c3)c12` (stereo not drawn), `CC(C)OC(=O)N1CCC(Oc2ncnc3c2cnn3-c2ccc(S(C)(=O)=O)cc2F)CC1` is lower in “activity change, negative = inhibition” value: 177% for the first, 24.5% for the second.

First: COc1c(C)cnc(Cn2cc(C#CCC(C)(C)O)c3c(Cl)nc(N)nc32)c1C
Second: Nc1nc(OCc2cc(Br)cs2)c2[nH]cnc2n1
The “activity change, negative = inhibition” value of the first is higher: 36.4% for the first, 20.9% for the second.

Compared with `O=C(c1ccccn1)N(Cc1cccs1)C1(C(=O)NC2CCCCC2)CCCCC1`, `O=C(NC[C@H](O)CN1CCc2ccccc2C1)c1ccnc(NC2CCC2)c1` is lower in “activity change, negative = inhibition” value: 9.89% for the first, 7.32% for the second.

Compared with `COc1ccc(CCN(C)CCCOc2nsc(-c3ccccc3)n2)cc1OC`, `Cn1nc(C(C)(C)C)cc1C(=O)N[C@@H](Cc1cccc(Cl)c1)C(=O)NCC#N` is lower in “activity change, negative = inhibition” value: 54.2% for the first, -1.82% for the second.

Going from `C=C1C(=O)O[C@@H]2C[C@@]3(C)CCCC(=C)[C@]3(O)C[C@H]12` to `C=C1C(=O)O[C@H]2C3=C(C)CCC[C@]3(C)C(=O)C[C@@H]12`, the “activity change, negative = inhibition” value falls from 14% to 12%.

Compared with `COc1cc(O)cc(OC2OC(CO)C(O)C(O)C2O)c1` (stereo not drawn), `CC(C)(CO)c1cc2cc(NC(=O)C3(c4ccc5c(c4)OC(F)(F)O5)CC3)c(F)cc2n1CC(O)CO` (stereo not drawn) is higher in “activity change, negative = inhibition” value: -23.2% for the first, -3.02% for the second.

Going from `CCCCNc1ncc2c(-c3ccc(S(=O)(=O)N4CCOCC4)cc3)nn(C3CCC(O)CC3)c2n1` (stereo not drawn) to `Fc1ccc(CN2CCC(Nc3ccc(C(F)(F)F)nn3)CC2)cc1F`, the “activity change, negative = inhibition” value rises from -15.9% to 18.6%.

First: COC(=O)CC[C@@H](C)C1CCC2C3CCC4C[C@H](OC(C)=O)CCC4(C)C3C[C@H](O)C21C (stereo partly drawn)
Second: NC(=O)c1nc(Nc2ccccc2)sc1NC(=O)C1CCCCC1
The “activity change, negative = inhibition” value of the first is lower: -1.84% for the first, 22% for the second.

In the case of `COc1cc2c(cc1OCCCN1CCCC1)N=C(N)C21CCC1`, the “outcome” value was “inactive”.
For `COc1ccc2cc3c(NC(=O)c4ccco4)nn(C)c3nc2c1`, the “outcome” value was “inactive”.
With `CN(C)CCOc1cc(NS(=O)(=O)c2c(Cl)cc(C(F)(F)F)cc2Cl)ccc1Cl` the “outcome” value was “inactive”.
In the case of `CC(=O)O[C@H]1C[C@H](OC(C)=O)[C@]2(C)[C@H](CC[C@@]34O[C@@H]3C3=C(C)C(=O)O[C@@H]3C[C@H]42)C1(C)C`, the “outcome” value was “inactive [at 33.1 µM]”.
For `COc1cc(C(=O)NCC2(N(C)C)CCCC2)cc(OC)c1OCc1ccccc1`, the “outcome” value was “inactive”.
For `COc1nc2ccc(Br)cc2cc1[C@@H](c1ccccc1)[C@@](O)(CCN(C)C)c1cccc2ccccc12`, the “outcome” value was “inactive”.
In the case of `C=C(C)C(=O)O[C@H]1[C@H]2C(=C)C(=O)O[C@@H]2C[C@@H](C)[C@@H]2O[C@@H]2C(=O)[C@](C)(O)[C@@H]1OC(=O)C(=C)C`, the “outcome” value was “inactive [at 33.1 µM]”.

First: C=C(COC(=O)C(O)C(O)CN)C12OC1C1(C)C(=CC2=O)C(O)C(O)CC1C (stereo not drawn)
Second: CC1(CO)CC(O)[C@]2(C(=O)O)CCC34CC3(C=CC3[C@]5(C)C(CC[C@]34C)C(C)(CO)[C@@H](O)[C@H](O)[C@@H]5O)C2C1 (stereo partly drawn)
The “activity change, negative = inhibition” value of the first is higher: 53% [at 33.1 µM] for the first, -18% [at 33.1 µM] for the second.

Compared with `CC(C)(O)C1CC(=O)C2(C)C(CCC3(C)C(c4ccoc4)OC(=O)C4OC432)C12CCC(=O)OC2` (stereo not drawn), `CC[C@H]1OC(=O)[C@H](C)[C@@H](O[C@H]2C[C@@](C)(OC)[C@@H](O)[C@H](C)O2)[C@H](C)[C@@H](O[C@H]2O[C@H](C)C[C@H](N(C)C)[C@H]2O)[C@](C)(O)C[C@@H](C)C(=O)[C@H](C)[C@@H](O)[C@]1(C)O` is higher in “activity change, negative = inhibition” value: -8.93% [at 33.1 µM] for the first, 22.6% [at 33.1 µM] for the second.

For `CCOc1cc(C(C)(C)C)ccc1C1=N[C@@](C)(c2ccc(Cl)cc2)[C@@](C)(c2ccc(Cl)cc2)N1C(=O)N1CCN(CC(=O)N2CCOCC2)CC1`, the “activity change, negative = inhibition” value was 0.162% [at 33.1 µM].

For `CC[C@H](C)/C=C(C)/C=C/C1=CC2=C(Cl)C(=O)[C@](C)(O)[C@H](OC(C)=O)[C@H]2CO1`, the Potency was 11.2 µM (active).

`NC(=O)C1=CC2C3C=CC2C(OC3=O)O1` (stereo not drawn) was tested, and the “activity change, negative = inhibition” value was -3.73% [at 112 µM].

Going from `C[C@@H]1O[C@@H](O[C@H]2CC[C@@]3(C)C(CC[C@]4(C)C3CC=C3[C@@H]5CC(C)(C)CC[C@]5(C(=O)O[C@@H]5O[C@H](CO)[C@@H](O)[C@H](O)[C@H]5O)CC[C@]34C)[C@]2(C)CO)[C@H](O)[C@H](O[C@@H]2O[C@H](CO)[C@@H](O)[C@H](O)[C@H]2O)[C@H]1O` (stereo partly drawn) to `C/C=C\NC(=O)C1NC(=O)C(CC(N)=O)NC(=O)C(NC(=O)C(=O)C(C)CC)Cc2ccc(O)c(c2)-c2cccc3c2NC(=O)C3(O)C1O` (stereo not drawn), the “activity change, negative = inhibition” value rises from 14.8% [at 15.1 µM] to 29.7% [at 15.1 µM].
